From PubChem
Shown are actives, neighbours in structure and some others; about 5.8% of the full set was active somewhere.
PINK1 modulator = changes PINK1 expression | PINK1 immunofluorescence, high-content cytometry, 24 h | Potency, µM (series often up to 76.6 µM), actives largely listed as activators | hit rate 0.2% among 410,000; active means well fitted activation curve with a large enough effect; inconclusive means small, poorly fitted or top-dose-only effect; cell line not stated here; further: nearly all actives have a fitted effect of over 65% in size
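PINK1 protein level read as immunofluorescence by microplate cytometer in a fixed, stained stable cell line after 24 h exposure to five compound concentrations, with CCCP as control.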
KB-3-1 cytotox = kills parental KB-3-1 adenocarcinoma cells. KB-3-1 viability, CellTiter-Glo ATP luminescence, 72 h. hit rate 1.4% among 400,000. Potency, µM (series often up to 46.1 µM), hits mostly cytotoxic. AID 1347075; further: nearly all actives have a fitted effect of over 60% in size
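Cells are dispensed, compounds pinned in, plates held at 37 °C for 72 h, then CellTiter-Glo is added and luminescence read after 10 minutes. Cell line: parental KB-3-1 in phenol-red-free DMEM, 10% FBS.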
MCF10A rerep = DNA re-replication induction in MCF 10a cells | MCF 10A DNA re-replication, Hoechst nuclear intensity, 48 h | AID 624296 | hit rate 2.9% among 350,000 | Potency, µM (highest dose often 46.1 µM), actives largely listed as activators; further: nearly all actives have a fitted effect of over 50% in size
SW480 rereplic = DNA re-replication induction in SW480 cells | SW480 DNA re-replication, Hoechst DNA content imaging, 48 h | Potency, µM (top dose mostly 46.1 µM), hits mostly activators | hit rate 1.8% among 340,000 | AID 624297; further: nearly all actives have a fitted effect of over 55% in size
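Compounds, transferred as 23 nL by pin tool, were incubated with cells for 48 hr; DNA content per nucleus was then quantified by Hoechst staining and fluorescence plate imaging.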
KB-V1 cytotox = kills drug-selected multidrug resistant KB-V1 cells | KB-V1 MDR cells viability, CellTiter-Glo, 72 h | Potency, µM (highest dose often 46.1 µM), hits mostly cytotoxic | hit rate 3.4% among 400,000 | AID 1347076; further: nearly all actives have a fitted effect of over 60% in size
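Compound-treated KB-V1 multidrug-resistant cells, 72 h, 37 degrees C; viability by CellTiter-Glo. Fitted qHTS curves give the values.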
12-LOX inh = inhibitors of human 12S-lipoxygenase ALOX12; P18054; purified 12hLO, xylenol orange hydroperoxide absorbance; Potency, µM (doses to about 108 µM), hits mostly inhibitors; hit rate 1.1% among 580,000; AID 1671190
Target sequence (P18054 whole entry, looked up): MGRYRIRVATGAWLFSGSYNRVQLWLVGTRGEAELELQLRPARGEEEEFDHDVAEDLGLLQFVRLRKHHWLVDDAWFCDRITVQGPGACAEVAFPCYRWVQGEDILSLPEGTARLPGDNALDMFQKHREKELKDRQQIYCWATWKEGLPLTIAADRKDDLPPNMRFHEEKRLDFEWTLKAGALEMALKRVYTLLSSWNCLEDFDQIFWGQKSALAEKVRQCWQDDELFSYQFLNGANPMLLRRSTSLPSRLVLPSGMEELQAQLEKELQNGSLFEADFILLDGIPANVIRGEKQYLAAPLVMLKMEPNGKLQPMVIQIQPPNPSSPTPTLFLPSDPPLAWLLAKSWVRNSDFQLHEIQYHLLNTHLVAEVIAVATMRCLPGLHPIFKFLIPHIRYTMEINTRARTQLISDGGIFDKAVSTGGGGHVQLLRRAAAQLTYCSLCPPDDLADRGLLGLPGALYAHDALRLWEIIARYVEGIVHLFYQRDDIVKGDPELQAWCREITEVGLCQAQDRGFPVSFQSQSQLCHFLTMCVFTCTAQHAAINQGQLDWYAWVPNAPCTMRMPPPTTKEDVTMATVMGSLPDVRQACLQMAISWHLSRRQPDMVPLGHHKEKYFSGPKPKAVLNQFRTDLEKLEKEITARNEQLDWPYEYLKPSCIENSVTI
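Purified human 12hLO (150 nM final) in 25 mM Hepes, 0.01% Triton X-100, pH 7.0 was preincubated 15 min at room temperature with compound. Then 40 uM arachidonic acid was added, 30 min. Hydroperoxide was read by Fe-XO absorbance ratio 573/405 nm.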
A number is an active result. Unless noted, the call rests on the fitted dose curve; in most records, active means well fitted curve in the direction sought with a large enough effect; inconclusive means small, poorly fitted or top-dose-only effect, or another doubt; inactive means no such curve, though single readings can be large; an effect the other way counts as inactive or inconclusive.

`COc1cc(/C=C2/C(=O)ON=C2C)cc(Cl)c1O` gave PINK1 modulator inactive, KB-3-1 cytotox inactive, MCF10A rerep inactive, SW480 rereplic inactive, KB-V1 cytotox inactive and 12-LOX inh inconclusive.
For O=C(O)c1cccc(-n2cccc2/C=C2\NC(=O)N(Cc3ccc(F)cc3)C2=O)c1 the results were PINK1 modulator inactive, KB-3-1 cytotox inactive, MCF10A rerep inconclusive, SW480 rereplic inactive, KB-V1 cytotox inactive and 12-LOX inh 39.8µM.
CCC1(c2ccc(Cl)cc2)NC(=S)N(c2ccccc2)N1 (stereo unspecified) was read as PINK1 modulator inconclusive, KB-3-1 cytotox inactive, MCF10A rerep inactive, SW480 rereplic inactive, KB-V1 cytotox inactive and 12-LOX inh 16µM.
Screening O=C(C[n+]1cc(-c2ccccc2)n2c1CCC2)N1c2ccccc2Sc2ccccc21 returned PINK1 modulator inactive, KB-3-1 cytotox 6.51µM, MCF10A rerep inconclusive, SW480 rereplic inactive, KB-V1 cytotox inactive and 12-LOX inh inconclusive.
Screening O=c1cc(CCl)[nH]c2nc3ccccc3n12 returned PINK1 modulator inactive, KB-3-1 cytotox inactive, MCF10A rerep inconclusive, SW480 rereplic 18µM, KB-V1 cytotox inactive and 12-LOX inh inactive.
`CN(C)S(=O)(=O)c1cccc(-n2sc3ccccc3c2=O)c1` gave PINK1 modulator inactive, KB-3-1 cytotox inactive, MCF10A rerep inconclusive, SW480 rereplic inconclusive, KB-V1 cytotox inactive and 12-LOX inh 1.8µM.
For Cc1ccc(Cl)c2sc(NC(=O)C3=COCCO3)nc12 the results were PINK1 modulator inactive, KB-3-1 cytotox inactive, MCF10A rerep inconclusive, SW480 rereplic inactive, KB-V1 cytotox inactive and 12-LOX inh inconclusive.
Screening Cc1ccc(C)c(NC(=O)c2cc(-c3ccccc3)nn2-c2ccccc2)c1 returned PINK1 modulator inactive, KB-3-1 cytotox inactive, MCF10A rerep inconclusive, SW480 rereplic inconclusive, KB-V1 cytotox inactive and 12-LOX inh inactive.
For CCCCCCCCN1C(=O)[C@H](CC(=O)NCc2cccs2)C[C@@]2(C(=O)OC)CCCCC=C12 the results were PINK1 modulator inactive, KB-3-1 cytotox inconclusive, KB-V1 cytotox 21µM and 12-LOX inh inactive.
`COc1ccc(NC(=O)CSc2nc(C3CC3)nc3ccccc23)cc1` gave PINK1 modulator inactive, KB-3-1 cytotox inconclusive, MCF10A rerep inconclusive, SW480 rereplic 13µM, KB-V1 cytotox inconclusive and 12-LOX inh inactive.
`Cc1cccc(NC(=O)CSc2nncn2CCc2cccs2)c1C` gave 12-LOX inh inactive.
Screening Cn1c(=O)c2cc(NC(=O)Cc3cccnc3)ccc2n1-c1ccc2ccccc2c1 returned PINK1 modulator inactive, KB-3-1 cytotox inconclusive, KB-V1 cytotox inconclusive and 12-LOX inh inactive.
Screening Cc1[nH]cnc1C(=O)N/N=C/c1c(Cl)cccc1Cl returned PINK1 modulator inactive, KB-3-1 cytotox 16µM, MCF10A rerep inactive, SW480 rereplic inactive, KB-V1 cytotox 21µM and 12-LOX inh inactive.
Screening O=C(CCS(=O)(=O)c1ccc(F)cc1)Nc1nc(-c2ccccn2)cs1 returned PINK1 modulator inactive, KB-3-1 cytotox inconclusive, MCF10A rerep inactive, SW480 rereplic inactive, KB-V1 cytotox inactive and 12-LOX inh inactive.
For O=CN1Cc2nc3ccccc3n2-c2cc(Br)ccc21 the results were 12-LOX inh inactive.
For CC(C)(C)NC(NC(=O)c1cccc(Cl)c1)C(Cl)(Cl)Cl (stereo unspecified) the results were 12-LOX inh inactive.
`CCN1C(=O)CSC1=Nc1ccc(C(=O)O)cc1` gave PINK1 modulator inactive, KB-3-1 cytotox inactive, MCF10A rerep inactive, SW480 rereplic inactive, KB-V1 cytotox inactive and 12-LOX inh inactive.
Screening CCCN1CNC(=S)N(N2CN(CCC)CNC2=S)C1 returned 12-LOX inh 13µM.
`CC1Cc2nc(SCC(=O)N3CCCCC3)n(-c3ccc(F)cc3)c(=O)c2S1` (stereo unspecified) gave 12-LOX inh inactive.
Screening Cc1ccc(C(=O)NCc2coc(-c3cccs3)n2)cc1 returned 12-LOX inh inactive.
`CCCCOC(=O)Nc1nc(C)c(C(=O)OCC)s1` gave PINK1 modulator inactive, KB-3-1 cytotox inactive, MCF10A rerep inactive, SW480 rereplic inactive, KB-V1 cytotox 11.6µM and 12-LOX inh inactive.
For CCOc1cc(CNC(=O)c2ncoc2-c2ccc(OC)cc2)ccc1OC the results were 12-LOX inh inactive.
Screening COc1c(Cl)cc(C(=O)Nc2cccc(-c3nc4ccccc4[nH]3)c2)cc1Cl returned PINK1 modulator inactive, KB-3-1 cytotox inconclusive, KB-V1 cytotox 20.6µM and 12-LOX inh inactive.
`COc1ccccc1Cc1c(-c2ccc(C#N)cc2)nc2ccc(Br)cn12` gave PINK1 modulator inactive, KB-3-1 cytotox inactive, KB-V1 cytotox inactive and 12-LOX inh 25µM.
For COc1ccc(C2N=C(N)Nc3nc4ccccc4n32)cc1 (stereo unspecified) the results were PINK1 modulator inactive and 12-LOX inh inactive.
`CCC(C)(C)C1CCC(NC(=O)Cc2cc(OC)c(OC)c(OC)c2)CC1` (stereo unspecified) gave 12-LOX inh inactive.
For CCN1CCC2(CCC1=O)CN(Cc1cccc(Cl)c1F)CCN2C (stereo unspecified) the results were 12-LOX inh inactive.
CCC(c1nnc(SCC(=O)Nc2nnc(-c3ccccc3)o2)n1Cc1ccccc1)N(C)C (stereo unspecified) was read as PINK1 modulator inactive, KB-3-1 cytotox inactive, MCF10A rerep inactive, SW480 rereplic inactive, KB-V1 cytotox 23.1µM and 12-LOX inh inactive.
`C=CCn1c(COc2ccccc2F)nnc1SCC(=O)c1c[nH]c2ccccc12` gave PINK1 modulator inactive, KB-3-1 cytotox inconclusive, MCF10A rerep inactive, SW480 rereplic inactive, KB-V1 cytotox 13µM and 12-LOX inh inactive.
Screening CC(N1CCOC1=O)S(=O)(=O)c1ccccc1 (stereo unspecified) returned PINK1 modulator inactive, KB-3-1 cytotox inactive, MCF10A rerep inactive, SW480 rereplic inactive, KB-V1 cytotox inactive and 12-LOX inh 35.5µM.
`CC(=O)c1ccc(N2CCN(CC(=O)Nc3ccccc3C(=O)NC3CC3)CC2)c(F)c1` gave PINK1 modulator inactive, KB-3-1 cytotox inactive, MCF10A rerep 18µM, SW480 rereplic inactive, KB-V1 cytotox inactive and 12-LOX inh inconclusive.
For COc1cc(NC(=O)C2=C(N3CCOCC3)/C(=C/c3ccc(Cl)cc3)CC2)cc(OC)c1OC the results were PINK1 modulator inactive, KB-3-1 cytotox inactive, MCF10A rerep inconclusive, SW480 rereplic inactive, KB-V1 cytotox inconclusive and 12-LOX inh inactive.
Screening CC1=Nc2ccccc2N=C(NC(=O)CSc2nnnn2-c2ccccc2)C1c1ccccc1 (stereo unspecified) returned PINK1 modulator inactive, KB-3-1 cytotox inactive, MCF10A rerep inactive, SW480 rereplic inactive, KB-V1 cytotox 13µM and 12-LOX inh inactive.
